PubChem BioAssay (NCI)
Compounds without any hit were thinned out: in the full panel of roughly 83,000, 20% have a hit.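 Single-concentration screen, 48 h exposure, 96-well plates. Endpoint: percent growth. Below 10 = active.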 A number with no mark means an inactive call. Calls of active or inactive are those of the source.

What follows are molecules tested on MDA-MB-468 breast (assay: NCI-60 one-dose screen, 48 h (100 = growth as untreated, 0 = no growth, -100 = all killed)). Details: 10 µM unless noted.

Row | SMILES | growth
1 | CC1(COc2ccc3ncc(C#Cc4cncc(C(=O)Nc5cc(C(C)(C)C)on5)c4)n3n2)COC1 | 85%
2 | COc1c(C(=O)Nc2ccc(C)c(Br)c2)ccc2ccccc12 | 87.9%
3 | Cc1ccc(/C=C2\SC(=S)N(CC(=O)NCCCN3CCOCC3)C2=O)cc1 | 94.9%
4 | Cc1ccc(C(=O)C2=Cc3cc4ccccc4n3Cc3cnnn32)cc1 | 100%
5 | Cc1cc(NCC(=O)Nc2ccc(-c3nc4ccccc4s3)cc2)no1 | -46.7% (active)
6 | O=S(=O)(NCc1ccccc1)c1ncnc2nc[nH]c12 | 108%
7 | OCCNCCNc1c2ccccc2nc2ccccc12 | 37.4%
8 | CCOC(=O)c1ccccc1NC(c1ccccc1)c1ccc2cccnc2c1O (stereo not drawn) | 8.19% (active)
9 | C[C@@]1(CCC#N)[C@H]2CC[C@@H]3[C@H]4[C@H](C(=O)/C=C/c5cccnc5)CC[C@]4(C#N)CC[C@@]3(C)[C@]2(C)CC[C@H]1C(=O)/C=C/c1cccnc1 | 57.9%
10 | O=C(NCCCCCCNC(=O)c1c2c(nc3ccccc13)-c1cccnc1SC2)c1c2c(nc3ccccc13)-c1cccnc1SC2 | 90.4%
11 | COc1cccc(-c2nn(-c3ccccc3)cc2-c2ccnc(NCCNC(=O)c3ccccc3)c2)c1 | 47.7%
12 | COc1ccc(/C=C/C(=O)c2cccc(OCCCCOc3cccc(C(=O)/C=C/c4ccc(OC)c(OC)c4)c3)c2)cc1OC | 23.1%
13 | CCCCCCCCCCCCNC(=O)N[C@H](C(=O)N[C@H]1/C=C/CCNC(=O)/C=C/[C@H](C)NC1=O)C(C)C | -66.6% (active)
14 | Cc1ccc(-c2nc(C#N)c(S(=O)(=O)N(C)C)o2)cc1 | 81.6%
15 | O=C(Nc1cccc2ccccc12)c1cc2c(cc1Br)OCO2 | 95.4%
16 | COc1ccc(C2CC(c3ccc(Nc4ccnc5cc(Cl)ccc45)cc3)=NN2c2ccccc2)cc1 (stereo not drawn) | 101%
17 | O=C1Nc2ccc(F)cc2/C1=C\c1nc(-c2ccccc2F)n2ccccc12 | 69.2%
18 | COc1cc2c(cc1-c1c(C)noc1C)ncc1nc(C3CCCC3)n([C@H](C)COC(F)F)c12 | 32.7%
19 | CC1CCN(CCCCCOc2ccc3oc4cc(Cl)ccc4c(=O)c3c2)CC1 | 57.7%
20 | COc1ccc(-c2nn(-c3cccc(Cl)c3)cc2-c2c(C#N)c(N)n(N)c(=O)c2C#N)cc1 | 56.1%
21 | Nc1ccc(-c2cccs2)cc1NC(=O)c1ccc(CCCC(=O)Nc2ccc(C3CC3N)cc2)cc1 (stereo not drawn) | 69.6%
22 | Cc1ccc2oc(=O)cc(-c3nc4ccc([N+](=O)[O-])cc4[nH]3)c2c1 | 29%
23 | C(=C\c1cn(-c2ccccc2)nc1-c1ccccc1)/c1nnc(-c2c[nH]c3ccccc23)o1 | 87.1%
24 | CC(C)=NNc1ncnc2c1ncn2C1OC(CO)C(O)C1O (stereo not drawn) | 12.5%
25 | COc1ccc(-c2nn(-c3ccccc3)cc2/C=C2/SC(=S)N(C)C2=O)cc1 | 89.1%
26 | O=c1[nH]c(=O)n(C2CC(O)C(CO)O2)cc1C(F)(F)F (stereo not drawn) | 62.7%
27 | COc1ccc(-c2cc(-c3ccc(Cl)cc3)nc(SCCCCCCC(=O)NO)n2)cc1OC | 55.2%
28 | C=CC(=O)N[C@H](/C=C/C(=O)OCC)Cc1ccc(-c2cc(Cl)cc(Cl)c2)cc1 | 88%
